Compound activity from PubChem.
Rows were chosen to be rich in hits. Some 12% of all compounds tested hit in one or more screens of this group.
HP1b binding inh = blocks HP1-beta chromodomain binding to methylated histone tails. 390,000 tested, 0.56% active. Potency, µM (series often up to 114 µM), usual class: inhibitors. AlphaScreen HP1-beta / biotin-H3K9me3 peptide binding; note: nearly all actives have a fitted effect of over 70% in size
Target sequence (P83916 whole entry, looked up): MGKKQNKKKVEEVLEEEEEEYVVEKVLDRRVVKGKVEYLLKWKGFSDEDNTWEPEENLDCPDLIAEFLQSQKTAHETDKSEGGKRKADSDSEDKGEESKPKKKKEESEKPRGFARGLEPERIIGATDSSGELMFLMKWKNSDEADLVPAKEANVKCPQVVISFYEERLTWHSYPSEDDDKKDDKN
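AlphaScreen: HP1-beta (50 nM) preformed 30 min with biotin-H3(1-18)K9me3 peptide (50 nM) in PBS pH 7.4, 0.01% Tween-20. Compound added for 30 min at RT, then streptavidin donor/nickel chelate acceptor beads (10 ug/mL) for 30 min.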
JMJD2A Tudor = inhibitors of human JMJD2A Tudor domain; AlphaScreen JMJD2A-Tudor / H3K4me3 peptide binding; Potency, µM (titrated, usually from 114 µM), usual class: inhibitors; 390,000 tested, 4.4% active; note: nearly all actives have a fitted effect of over 50% in size
Sfp PPTase inh = Sfp phosphopantetheinyl transferase inhibition. Q9F4F7. Biochemical Sfp PPTase activity, qHTS. Potency, µM, actives largely listed as inhibitors. 310,000 tested, 3.5% active. AID 1490;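 note: the enzyme is Sfp with the accession as filed and its product quenches rhodamine fluorescence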
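After 15 min at room temperature with compound, 15 nM Sfp received 5 uM rhodamine-CoA plus 12.5 uM BHQ-2-ybbR (50 mM Hepes pH 7.6, 10 mM MgCl2). Rate came from the fluorescence difference over 30 min, ex 525/em 598 nm.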
BAZ2B inh = blocks human BAZ2B. AlphaScreen BAZ2B-H3K14Ac peptide displacement. Potency, µM (doses to about 114 µM), usual class: inhibitors. 360,000 tested, 4.4% active. Q9UIF8. AID 504333; note: nearly all actives have a fitted effect of over 60% in size
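Compounds, titrated to a top concentration of 110 uM, were incubated 30 min at room temperature with preformed BAZ2B/acetyl-K14 H3 peptide complex (50 nM each). Proximity signal was measured by AlphaScreen after 20 min with beads.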
G9a inh = G9a (human) methyltransferase inhibition | Potency, µM (top dose mostly 102 µM), actives largely listed as inhibitors | AID 504332 | G9a H3K9 monomethylation, AlphaScreen, 2 h | 350,000 tested, 8.8% active | Q96KQ7; note: nearly all actives have a fitted effect of over 75% in size
Target sequence (Q96KQ7 913-1193 limits assumed): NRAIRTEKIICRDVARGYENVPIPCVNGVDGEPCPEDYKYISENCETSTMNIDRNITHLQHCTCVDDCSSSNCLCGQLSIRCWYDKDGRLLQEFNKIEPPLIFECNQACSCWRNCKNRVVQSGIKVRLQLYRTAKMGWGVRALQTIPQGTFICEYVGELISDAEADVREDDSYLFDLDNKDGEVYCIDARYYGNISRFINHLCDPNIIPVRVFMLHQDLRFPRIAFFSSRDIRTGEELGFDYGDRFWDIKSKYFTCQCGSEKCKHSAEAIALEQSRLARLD
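Step 1: enzyme (final 20 nM) with compound, 15 min RT. Step 2: substrate peptide 500 nM and SAM 20 uM, 2 h RT. Step 3: anti-H3K9me1 antibody and AlphaScreen beads, 10 min, then plate read.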
PLK1 PBD block = PLK1 (human) polo-box domain binding inhibition | P53350 | Plk1 PBD binding of FITC phosphopeptide, fluorescence polarization | Potency, µM, actives largely listed as inhibitors | 360,000 tested, 2.8% active | AID 720504; note: series mostly up to about 57 µM; nearly all actives have a fitted effect of over 65% in size
Hits are given with their value; – = inactive; ? = inconclusive; · = no result shown; ! = not active in a repeat; [ ] = dose if it differs, or a comment. Calls come from the whole dose curve; as a rule, active = well fitted curve in the direction sought with a large enough effect; inconclusive = small, poorly fitted or top-dose-only effect, or another doubt; inactive = no such curve, though single readings can be large; an effect the other way counts as inactive or inconclusive.

SMILES	HP1b binding inh	JMJD2A Tudor	Sfp PPTase inh	BAZ2B inh	G9a inh	PLK1 PBD block
N#C/C(=C\c1ccc(-c2ccccc2[N+](=O)[O-])o1)C(N)=O	–	–	?	–	–	–
CC(=O)Oc1ccc(/C=C2/C(=O)N(c3ccccc3)N=C2C)cc1	–	?	–	?	?	2.1µM
Cc1ccc(CNC(=O)CCS(=O)(=O)c2cc3c(cc2C)NC(=O)CO3)cc1	–	–	–	–	–	–
Cc1c([N+](=O)[O-])c(C(=O)N2CCCC2)nn1C	–	–	–	–	–[0.501 µM]	–
S=c1[nH]nc(-c2ccncc2)n1Cc1ccco1	–	7.94µM	14.1µM	–	1µM	–
N=C1/C(=C\c2ccc(-c3cc(Cl)cc(Cl)c3)o2)C(=O)N=C2SC=C(c3ccccc3)N12	–	–	–	–	–	–
Fc1ccc(COc2ccccc2C(=S)N2CCCC2)cc1	?	79.4µM	?	–	1.78µM	4.23µM
S=C(Nc1cccc(Cl)c1Cl)Nn1cnnc1	?	?	35.5µM	?	3.98µM	16.8µM
CN(C)S(=O)(=O)c1cccc2c1C(=O)c1ccccc1C2=O	–	–	–	–	?	–
O=C(NCC1CCN(C(=O)c2cccc([N+](=O)[O-])c2)CC1)c1cccc([N+](=O)[O-])c1	–	–	–	–	–	–
COc1ccc([C@]23Cc4ccccc4C(O2)c2c(c4ccc(OC)cc4oc2=O)O3)cc1	·	·	–	?	–[2.33 µM]	·
O=C(/C=C\c1ccc2c(c1)OCO2)NC1CC(=O)N(c2cccc(F)c2)C1 (centres undefined)	–	–	·	–	–	·
CC1CC(C)CN(C(=O)C(C)N(C)CC(=O)Nc2ccc(F)cc2)C1 (centres undefined)	–	–	·	–	–[12.7 µM]	–
COc1ccc(COC(=O)CCc2cc(OC)c(OC)c(OC)c2)cc1F	–	?	·	·	·	?
O=C(O)C1OC(C(=O)O)C(C(=O)O)C1C(=O)O (centres undefined)	–	20µM	·	·	·	–
CC(C)c1ccc(C2c3[nH]c4ccccc4c3C[C@H]3C(=O)N(c4ccccc4C(=O)N4CCC[C@@H]4C(=O)O)C(=O)N23)cc1 (some centres undefined)	–	–	–	–	–[12.7 µM]	42.3µM
CC(C(=O)Nc1ccccc1C(F)(F)F)N1CCN(C)CC1 (centres undefined)	?	25.1µM	–	79.4µM	–[0.501 µM]	–
COc1ccc(-n2cc(-c3ccc4c(c3)OCO4)n(CC(=O)Nc3cc(Cl)ccc3C)c2=O)cc1	–	–	·	89.1µM	?	·
S=c1[nH]ccn1Cc1ccccc1	–	14µM	–	–	6.3µM	30µM
COCCN1Cc2cccc(C(=O)Nc3ccc(C(=O)OC)cc3)c2C1=O	–	–	·	·	–	·
Cc1ccc(CNC(=O)CCS(=O)(=O)c2ccc(Cl)cc2)cc1	–	–	–	–	–	–
COc1ccc(C(=O)NNC(=S)Nc2ccccc2)cc1	–	–	–	–	45µM	–
COc1ccc(-c2cc(C(=O)NC(Cc3cc4ccccc4[nH]3)C(=O)O)c(C)o2)cc1OC (centres undefined)	?	–	22.4µM	–	31.6µM	?
CN(C)CCCNCC(=O)c1c(-c2ccccc2)n(C)c2ccccc12	?	4.5µM	40µM	–	–	–
Cc1ccccc1NS(=O)(=O)c1nnc(NC(=O)c2ccccc2C)s1	–	?	–	28µM!	–	–
O=C(O)CN1CCN(c2ncc(C(F)(F)F)cc2Cl)CC1	–	–	–	–	50µM	–
CCn1c(SCC(=O)N2CCOCC2)nc2c([nH]c3ccccc32)c1=O	–	–	–	–	–	–
Cc1nc2cc(N)ccc2n1C1CCCCC1	–	–	–	?	14µM	–
Cc1ccc(S(=O)(=O)N2CCOCC2)cc1NC(=O)CSc1ccc(Cl)cc1	–	–	·	–	–	–
O=C1C(=O)N(Cc2cccc([N+](=O)[O-])c2)c2ccccc21	–	–	–	–	–	–
